Experimental findings from PubChem BioAssay (NCI) are described below.

Structures are written as SMILES. This is part of a sample that, as a whole, favours compounds with a hit. Of some 83,000 tested, about 20% had one in any assay.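 Values shown are percent growth following 48 h exposure of cells in 96-well plates to a single concentration of compound; below 10 was considered active.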 Values without a mark were called inactive. Active and inactive are the calls of the source.

One test concerns DU-145 prostate. The test is described as follows: NCI-60 one-dose screen, 48 h (100 = growth as untreated, 0 = no growth, -100 = all killed). The note with it: 10 µM unless noted.
Consider `Cc1nc(Nc2ccccn2)sc1C(=O)CC(SCC(=O)Nc1ccc(Cl)cc1)c1ccccc1F` (stereo not given), for which the growth is -35.3% (active).

As for `Cc1cccc(-c2nc(Nc3ccc(C)c(S(N)(=O)=O)c3)c3ccccc3n2)c1`, the growth is 53.2%.

As for `CN(C)CCn1c2ccccc2c2nc3cc(C(F)(F)F)ccc3nc21`, the growth was 31.4%.

Consider `S=C(Nc1ccccc1)Nc1ccc(OCc2nc3ccccc3[nH]2)cc1`, for which the growth was 43.8%.

A further test concerns K-562 leukemia. The description is as above. The note with it: 10 µM unless noted.
As to `O=C1NC(=O)c2c1c1c3cc(Br)ccc3[nH]c1c1oc3ccc(F)cc3c21`, the growth was 4.29% (active).

In the case of `C#CCOc1ccc(/C=N/Nc2nc(-c3ccc(F)cc3)cs2)cc1OC`, the growth was 25%.

Regarding `O=C1NC(=O)/C(=C/c2ccccc2OCc2cc3ccccc3nc2Cl)S1`, the growth was 84.6%.

For `Cc1ccc(NCC(=O)Cn2cc(COc3ccc(C=Nc4cnc5ccccc5c4)cc3)nn2)cc1`, the growth was 102%.

Regarding `C/C(=N\N=C1/C(=O)Nc2ccccc21)c1ccc2c(c1)Nc1ccccc1S2`, the growth was 31.8%.

`C/C(=N\N=C1/C(=O)Nc2ccc(Cl)cc21)c1ccc2c(c1)Nc1ccccc1S2`: the growth was 10%.

Regarding `CCN(CC)c1ccnc(CNCCSC(c2ccccc2)(c2ccccc2)c2ccc(C)cc2)c1`, the growth was -45.1% (active).

In the case of `Cc1cc2c(cc1Cl)C(=O)/C(=C/c1ccccc1)O2`, the growth is 9.17% (active).

As for `COc1ccc(C(=O)/C=C/c2ccc(OCc3ccc(F)cc3)c(OC)c2)cc1OC`, the growth was 7.71% (active).

With `COc1cc(OC)c2c3nc4cc(C)c(C)cc4nc3n(CCN(C)C)c2c1`, the growth is 1.64% (active).

Consider `N=C1N=C(SCc2nc3ccccc3[nH]2)NC(=O)/C1=C/c1ccc(Cl)cc1`, for which the growth is 110%.
